Laboratory results as given in publication PMC5540273 (PLoS ONE, 2017).
Several values for one entry are separate records, joined by “and”; a condition that tells them apart may be missing. Equal values may be shown once. Read-outs that look alike come from different tables or passages of the source.

Tests used:
PAK6 = conditions: n = 1
PAK7 = conditions: n = 1
PCTK1 = test system: T1, PCTK1; conditions: concentration: 1 μM, replicates: in singlicate; n = 1
T1 construct: gene CDK16

PCTK2 = test system: T2, PCTK2; conditions: concentration: 1 μM, replicates: in singlicate; n = 1
T2 construct: gene CDK17

PCTK3 = test system: T3, PCTK3; conditions: n = 1
T3 construct: gene CDK18

PDGFRA = conditions: n = 1
PDGFRB = conditions: n = 1
PDPK1 = conditions: n = 1
PFTAIRE2 = conditions: n = 1
PFTK1 = test system: T4, PFTK1; conditions: n = 1
T4 construct: gene CDK14

[1] = concentration: 1 μM, replicates: in singlicate
[2] = concentration: 1 μM,replicates: in singlicate, 1 µM
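Also: KINOMEscan kinase panel screen.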

SMILES | %Inh (PAK6; [1]) [%] | %Inh (PAK7; [1]) [%] | %Inh (PCTK1) [%] | %Inh (PCTK2) [%] | %Inh (PCTK3; [1]) [%] | %Inh (PDGFRA; [1]) [%] | %Inh (PDGFRB; [1]) [%] | %Inh (PDPK1; [1]) [%] | %Inh (PFTAIRE2; [1]) [%] | %Inh (PFTK1; [1]) [%] | %Inh (PAK6; [2]) | %Inh (PAK7; [2]) | %Inh (PCTK3; [2]) | %Inh (PDGFRA; [2]) | %Inh (PDGFRB; [2]) | %Inh (PDPK1; [2]) | %Inh (PFTAIRE2; [2]) | %Inh (PFTK1; [2])
CS(=O)(=O)c1ccc(-c2nc3n(c2-c2ccncc2)CCC3)cc1 [SKF-105942] | 99.2 | 0 | 11 | 0 | 0 | 0 | 4 | 0 | 12 | 37 | – | – | – | – | – | – | – | –
O=S(=O)(c1ccc(-c2ccnc3[nH]ccc23)cc1)N1CCCC1 [GSK846226] | 20 | 15 | 7 | 0 | 0 | 0 | 24 | 0 | 24 | 27 | – | – | – | – | – | – | – | –
CC(=O)Nc1nc2cnc(Nc3cc(NC(=O)c4cccc(CCC#N)c4)ccc3C)nc2s1 | 19 | 0 | 9 | 6 | 8 | 94.3 | 100 | 4 | 0 | 12 | – | – | – | – | – | – | – | –
COc1cccc(-c2cc(-c3c[nH]nc3-c3ccccn3)ccn2)c1 [GW680338] | 3 | 9 | 0 | 0 | 8 | 0 | 8 | 0 | 10 | 1 | – | – | – | – | – | – | – | –
Nc1nc(-c2nccs2)c(-c2ccnc3ccccc23)s1 [GW693542] | 9 | 0 | 8 | 0 | 5 | 0 | 1 | 0 | 13 | 17 | – | – | – | – | – | – | – | –
Cc1cccc(-c2nc(Nc3cccc(C(N)=O)c3)c3ccccc3n2)n1 [GW876019] | 0 | 0 | 0 | 0 | 0 | 0 | 5 | 0 | 20 | 0 | – | – | – | – | – | – | – | –
COc1cc(Nc2nccc(N3CCC(NC(=O)Nc4cc(C)ccc4C)C3)n2)cc(OC)c1OC (centres unmarked) [GSK1379762] | 0 | 0 | 9 | 24 | 33 | 8 | 42 | 11 | 24 | 21 | – | – | – | – | – | – | – | –
COc1ccc(CNC(=O)NC2CCN(c3ccnc(Nc4cc(OC)c(OC)c(OC)c4)n3)C2)cc1 (centres unmarked) [GSK1379748] | 0 | 2 | 7 | 0 | 0 | 15 | 54 | 0 | 9 | 0 | – | – | – | – | – | – | – | –
COC(=O)c1c(-c2ccccc2)c2cc(C(=O)O)ccc2c(=O)n1Cc1ccccc1 | 16 | 0 | 8 | 0 | 0 | 65 | 99.4 | 14 | 0 | 0 | – | – | – | – | – | – | – | –
NC(=O)c1nnc2ccccc2c1N | 4 | 0 | 6 | 0 | 7 | 12 | 9 | 7 | 14 | 5 | – | – | – | – | – | – | – | –
Cl.NC(=O)c1cccc(Nc2nccc(Nc3ccc(Oc4cccc(Cl)c4)c(Cl)c3)n2)c1 [GW659008] | 0 | 5 | 0 | 7 | 9 | 0 | 68 | 0 | 4 | 8 | – | – | – | – | – | – | – | –
CSc1nn2c(=O)cc(N3CCOCC3)nc2n1Cc1cccc(C(F)(F)F)c1C [GSK2363608] | – | – | 2 | 0 | – | – | – | – | – | – | 12% and 0% | 1% and 0% | 0% and 5% | 15% and 0% | 12% and 8% | 7% and 0% | 23% and 6% | 21% and 6%
Cc1cccc(-c2nc(Nc3ccncc3)c3ccccc3n2)n1 [GW855857] | 3 | 0 | 0 | 10 | 0 | 0 | 3 | 24 | 0 | 0 | – | – | – | – | – | – | – | –
Cc1cc(NCC(c2ccccc2)c2ccccc2)nc(NCc2ccc(C(F)(F)F)cc2)n1 [GW497681] | 0 | 0 | 0 | 13 | 35 | 0 | 21 | 0 | 13 | 18 | – | – | – | – | – | – | – | –
O=C(Nc1ccccc1)Nc1cccc(Oc2ccc3nccn3n2)c1 | 0 | 29 | 0 | 5 | 0 | 98.9 | 100 | 0 | 57 | 0 | – | – | – | – | – | – | – | –
CC(C)(C)c1ccc(C(=O)Nc2cn3cc(Cl)ccc3n2)cc1 | 0 | 27 | 0 | 0 | 0 | 12 | 71 | 0 | 0 | 0 | – | – | – | – | – | – | – | –
CCn1c(-c2cccnc2O)nc2cnccc21 [SB-736715] | 0 | 3 | 0 | 0 | 0 | 0 | 0 | 0 | 11 | 0 | – | – | – | – | – | – | – | –
